Measured values reported in PubChem BioAssay AID651774 (Broad Institute, 2012).
Potency and affinity values are given separately. Active and inactive are the calls of the source. Entries that show only a call come without a potency. No rule for the calls is given here.

test: HeLa cell viability loss – 24 h, dry powder, cytotoxicity control, dose response (AID 651774); conditions: CellTiter-Glo ATP luminescence; series mostly up to 35 µM

SMILES | outcome
COc1cccc(CC(=O)NC2CCCC2)c1 | inactive
O=C(Cc1ccc(-c2ccccc2)cc1)N1CCC(F)(F)CC1 | inactive
CC(C)c1ccc(CNc2nnnn2C)cc1 | inactive
CC(C)NC(=O)Cc1ccc(-c2ccccc2)cc1 | inactive
CCn1nnnc1NCc1ccccc1 | inactive
CN(Cc1ccc(N2CCCC2)cc1)c1nnn(C)n1 | inactive
COc1ccccc1CC(=O)NC1CCCC1 | inactive
Cn1nnc(NCc2ccc(C(F)(F)F)cc2)n1 | inactive
O=C(Cc1ccc(-c2ccccc2)cc1)NC1CCCCC1 | inactive
O=C(Cc1ccc(C(F)(F)F)cc1)NC1CCCC1 | inactive
CN(C)C(=O)Cc1ccc(-c2ccccc2)cc1 | inactive
CCCn1nnnc1NCc1ccc(C(C)C)cc1 | inactive
O=C(Cc1ccccn1)NC1CCCC1 | inactive
O=C(Cc1ccc(-c2cccnc2)cc1)NC1CCCC1 | inactive
O=C(Cc1cccc(C(F)(F)F)c1)NC1CCCC1 | inactive
COc1ccc(CC(=O)NC2CCCC2)cc1 | inactive
O=C(Cc1ccccc1-c1ccccc1)NC1CCCC1 | inactive
c1cc(N2CCCC2)ccc1CNc1nn[nH]n1 | inactive
O=C(Cc1ccc(F)cc1)NC1CCCC1 | inactive
CC(C)n1nnnc1NCc1ccc(N2CCCC2)cc1 | inactive
O=C(Cc1ccc(-c2ccccc2)cc1)Nc1ccccc1 | inactive
CN1CCC(NC(=O)Cc2ccc(-c3ccccc3)cc2)CC1 | inactive
O=C(Cc1ccc(-c2ccccc2)cc1)N1CCCCC1 | inactive
O=C(Cc1ccccc1F)NC1CCCC1 | inactive
Cc1ccc(CC(=O)NC2CCCC2)cc1 | inactive
CCn1nnc(NCc2ccc(N3CCCC3)cc2)n1 | inactive
CCN(Cc1ccc(N2CCCC2)cc1)c1nnnn1CC | inactive
O=C(Cc1cccnc1)NC1CCCC1 | inactive
